# About 1,100 (46%) of roughly 2,400 compounds were called active. The set was probably picked from earlier hits. A selection follows. Values without a mark were called inactive.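 Rule for the calls: active = inhibition above the run cutoff, the mean inhibition of all test compounds plus 3 SD (cut at about 49% in these data); inactive = the rest.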
# Target: Trace amine-associated receptor 1 (Homo sapiens) (UniProt Q96RJ0)
# Experiment: loss of beta-PEA response after agonist pre-exposure – cell-based, fluorescence, tachyphylaxis, counter-screen for TAAR1 agonist project, confirmation (AID 651951);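 note: beta-PEA stimulus applied at its EC80; loss of beta-PEA calcium signal after compound pretreatment read as receptor desensitization; 0% = DMSO with beta-PEA at EC80 and 100% = DMSO alone without agonist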
# Details: CHO RD-HGA16 hTAAR1, Fluo-8 calcium, at 3 µM, hits give high values
# Sequence of Trace amine-associated receptor 1 (Homo sapiens) (Q96RJ0 whole entry, looked up): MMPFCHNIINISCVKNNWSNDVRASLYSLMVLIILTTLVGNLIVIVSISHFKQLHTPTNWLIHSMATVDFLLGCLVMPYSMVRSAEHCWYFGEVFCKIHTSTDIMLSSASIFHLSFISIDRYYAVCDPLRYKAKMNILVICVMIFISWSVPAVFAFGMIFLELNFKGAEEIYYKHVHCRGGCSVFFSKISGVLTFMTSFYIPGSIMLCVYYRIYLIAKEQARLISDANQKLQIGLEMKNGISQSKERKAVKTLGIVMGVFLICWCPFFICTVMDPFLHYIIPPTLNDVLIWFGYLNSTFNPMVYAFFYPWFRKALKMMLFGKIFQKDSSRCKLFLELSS
row,Structure (SMILES),inhibition
1,c1ccc2c(c1)OCC(CNc1ncnc3nc[nH]c13)O2 (centres undefined),106% (active)
2,Oc1ccc2ccc3cccc[n+]3c2c1,19.6%
3,COCCCn1c(Cc2csc(Nc3cccc(Cl)c3)n2)nnc1SCC(=O)OC1CCCCC1,-2.24%
4,COc1ccc(NC(=O)C(=O)NCC(c2ccco2)N2CCc3ccccc3C2)cc1 (centres undefined),-6.26%
5,Cc1ccc(S(=O)(=O)N(CC(=O)N2CCc3ccccc3C2)c2cccc(Cl)c2)cc1,29.8%
6,COc1ccc(OC)c(C(c2nnnn2C(C)(C)C)N2CCc3ccccc3C2)c1 (centres undefined),17.8%
7,COc1cccc(N(CC(=O)N2CCc3ccccc3C2)S(C)(=O)=O)c1,15.3%
8,COc1ccc2cc(-c3[nH]ncc3CNCCn3nc(C)cc3C)ccc2c1,13%
9,COc1ccc(OC)c(NC(=S)N2CCc3ccccc3C2)c1,40.2%
10,CSc1nc(N)c(C#N)c(-c2ccccc2Cl)c1C#N,24.1%
11,CCCC1CCC(=NNC(=S)NCCc2ccccc2)CC1 (centres undefined),51.7% (active)
12,Cc1cc2nc3c(=O)[nH]c(=O)nc-3n(C[C@H](O)[C@H](O)[C@H](O)CO)c2cc1C,53.2% (active)
13,CCc1c(-c2ccccc2OC)ncn1CCc1ccccc1OC,39.8%
14,O=C1CCCC(O)=C1C=NCCc1ccccc1,32.1%
15,COc1ccc(C(=O)NC(=S)NNC(=O)CCc2ccccc2)cc1,68.4% (active)
16,CN(C(=O)CN(CCO)CC(=O)N(C)C(C)(C)Cc1ccccc1)C(C)(C)Cc1ccccc1,94.8% (active)
17,NC(c1ccccc1)c1csc(NC(=O)Nc2cccc(C(F)(F)F)c2)n1 (centres undefined),50.7% (active)
18,CCCCCc1c(Cc2ccccc2)ncn1CCc1ccccc1OC,88.8% (active)
19,NC[C@H](Cc1ccccc1)NCCc1cc(C(F)(F)F)cc(C(F)(F)F)c1,12.9%
20,Cn1c(=O)c(=O)n(C)c2cc(S(=O)(=O)NCCc3ccccc3)ccc21,73.1% (active)
21,Nc1nnn(CC(=O)N/N=C/c2ccccc2)n1,17.8%
22,S=C(NCCc1ccccc1)N1CCn2cccc2C1c1ccncc1 (centres undefined),83.2% (active)
23,COc1ccc(CC(N)c2csc(NC(=O)Cc3ccccc3)n2)cc1 (centres undefined),23.6%

row,Structure (SMILES),inhibition
1,COc1ccc(Cl)cc1C(=O)NNC(=S)NC(=O)/C=C/c1ccco1,67.7% (active)
2,O=[N+]([O-])c1cc(S(=O)(=O)NCCc2ccccn2)ccc1Cl,39%
3,O=C(NNC(=S)NC(=O)c1cn(-c2ccccc2)nc1-c1ccccc1)c1ccncc1,79.3% (active)
4,CCCc1ccc(OCC(=O)NNC(=S)NC(=O)c2ccco2)cc1,71.9% (active)
5,c1ccc(Nc2nc(N3CCOCC3)c3ccccc3n2)cc1,93% (active)
6,CCCCC(=O)NNC(=S)NC(=O)C(c1ccccc1)c1ccccc1,107% (active)
7,O=C(Nc1ccccc1)Nc1nnc(COc2ccccc2F)s1,72.4% (active)
8,CN(C)c1ccc(/C=C2\NC(=S)N(Cc3ccccc3)C2=O)cc1,63.9% (active)
9,COc1cc(OC)cc(C(=O)N[C@H](C(=O)OCC(=O)NC(C)c2ccccc2)C(C)C)c1 (some centres undefined),12.6%
10,O=C(CSc1nc(-c2ccco2)cc(C(F)(F)F)n1)NCc1cccs1,-5.52%
11,CCCCc1c(-c2ccc(Cl)cc2)ncn1CCc1ccccc1OC,83.4% (active)
12,CCOc1ccc(Br)cc1CSC(=N)N,67% (active)
13,Nc1cc(OC(=O)c2ccccc2Br)nn1S(=O)(=O)c1ccccc1,11.7%
14,O=C(CCCN=C1NS(=O)(=O)c2ccccc21)OCC(=O)c1ccc(F)c(F)c1,37.4%
15,O=C1CCCN2N=C(SCC(=O)Nc3ccc(Br)cc3)SC2=N1,36.4%
16,CC(=O)Nc1ccccc1Sc1ccc2c3c(cccc13)C(=O)N(c1ccc(C)cc1)C2=O,5.11%
17,O=C(COC(=O)Cc1ccccc1F)NCCc1ccccc1,86% (active)
18,CCCc1cc(C(=O)Nc2ccc(C(=O)OC)cc2)cs1,11%
19,CCCCCc1c(-c2cccc(Br)c2)ncn1CCc1ccccc1OC,20.5%
20,S=C(NCCCc1cnc[nH]1)NCCCN(Cc1ccc(Cl)c(Cl)c1)c1ccc(Br)cn1,59.7% (active)
21,COc1ccc(C(=O)CN2C(=O)NC(C)(c3ccc(C)cc3)C2=O)cc1OC (centres undefined),10.7%
22,N#Cc1ccc(OCCCN2CCC(C(O)(c3ccccc3)c3ccccc3)CC2)c(F)c1,23.9%
23,Cc1c(CNCCc2ccccc2)c(C(=O)O)c(C)n1-c1ccccc1,53.7% (active)

row,Structure (SMILES),inhibition
1,O=c1cnnc(Nc2ccccc2)[nH]1,60.1% (active)
2,CCCCc1c(-c2ccc(Br)cc2)ncn1CCc1ccccc1OC,49.3% (active)
3,Cc1cc(=O)oc2c(C)c(OCC(=O)NCCN3CCOCC3)ccc12,2.28%
4,CCC(c1nnnn1Cc1ccco1)N(CCc1ccccc1)Cc1cc2cccc(C)c2[nH]c1=O (centres undefined),20.6%
5,CCCSc1nc2c(c(=O)n(C)c(=O)n2C)n1Cc1ccc(C)cc1,37.9%
6,CCN(CC)c1ccc2oc(=O)c(C)nc2c1,25.7%
7,CCCCCc1c(-c2ccc(OC)c(OC)c2)ncn1CCc1ccccc1OC,97.1% (active)
8,COc1cccc(-c2cnc(OC(C)(C)C)nc2OC(C)(C)C)c1,3.93%
9,Cc1ccc(NC(=O)CCN2CCc3ccccc3C2)cc1,78% (active)
10,Fc1ccc(NC(=S)N2CCc3[nH]c4ccccc4c3C2)cc1,28.1%
11,NC(Cc1ccccc1)c1csc(Nc2cc(Oc3ccccc3)ncn2)n1 (centres undefined),65.7% (active)
12,Nc1cccc2c1C(=O)N(Cc1nnc(-c3ccccc3Br)o1)C2=O,26.5%
13,O=C(NCCc1ccccc1)C(=O)NCC1OCCN1S(=O)(=O)c1cccs1 (centres undefined),36.3%
14,O=C(Nc1cccc(NC(=O)c2ccc(Br)cc2)c1)c1ccccc1,-9.63%
15,C[C@H](NC(=O)c1ccccc1)C(=O)OCC(=O)c1c[nH]c2ccccc12,79.2% (active)
16,CCCCCC(=O)NC(=S)NNC(=O)c1ccc([N+](=O)[O-])cc1,61% (active)
17,CCCn1c(O)c(CN2CCCC(C)C2)c(C)c(C#N)c1=O (centres undefined),55.8% (active)
18,O=C(O)C1C2C=CC(O2)C1C(=O)NCCc1cccc(Cl)c1 (centres undefined),92.1% (active)
19,CC(Oc1ccc(Cl)cc1)C(=O)OCC(=O)Nc1ncc(Cl)cc1Cl (centres undefined),7.27%
20,O=C(/C=C/[C@H]1O[C@@H](n2cnc3c(NC(=O)c4ccccc4)ncnc32)[C@H](O)[C@@H]1O)NCc1ccccc1,-5.17%
21,C#CCOc1ccc(/C=C2/C(=O)NN(c3ccccc3)C2=O)cc1OC,39%
22,O=C(Cc1ccc(Cl)cc1)NC(=S)Nc1ccccc1O,106% (active)
23,COc1ccc(C(=O)NNC(=S)NC(=O)c2ccccc2)cc1,76.1% (active)

row,Structure (SMILES),inhibition
1,Cc1ccc(Cl)cc1N1CCN(C(=O)c2cccc3c(=O)c(C)c(-c4ccccc4)oc23)CC1,80.9% (active)
2,CCC(C(=O)Nc1ccc(C(C)C)cc1)c1ccccc1 (centres undefined),103% (active)
3,NC(=O)C1=C[C@H](c2csc3ccccc23)C[C@H](OCc2ccc(CO)cc2)O1,50.8% (active)
4,S=C(Nc1ccc(Br)cc1)NC1CCN(Cc2ccccc2)CC1,48.3%
5,CN(C)CCCN(C(=O)c1ccc(S(=O)(=O)N2CCCCCC2)cc1)c1nc2ccc(Br)cc2s1,41.1%
6,COC(=O)c1[nH]c2cccc(C)c2c1NC(=O)CN1CCCc2ccccc21,35.7%
7,CC(NC(=O)c1cc(-c2ccccc2)on1)c1ccccc1 (centres undefined),51.1% (active)
8,O=C(c1noc2c1CCCC2)N1CCc2ccccc2C1,5.47%
9,Cc1ccn2c(=O)c(C(=O)NCCC3=CCCCC3)c(O)nc2c1,65.7% (active)
10,O=C(NCCc1ccccc1)/C(=C\c1ccc([N+](=O)[O-])cc1)NC(=O)c1ccccc1,7.67%
11,CN(C)CCCN(C(=O)c1ccc(S(=O)(=O)N2CCCc3ccccc32)cc1)c1nc2ccc(F)cc2s1,53.1% (active)
12,Cc1ccc(O)c(NC(=S)NC(=O)COc2ccc(Br)cc2)c1,104% (active)
13,COc1ccc(C(=O)NC(=S)NNC(=O)c2c(-c3ccccc3)noc2C)cc1,29.8%
14,c1ccc(C2CNCc3c2ccc2ccccc32)cc1 (centres undefined),95.2% (active)
15,Nc1c(NCCc2ccccc2)c2ccccc2oc1=O,53.6% (active)
16,CCc1ccccc1S(=O)(=O)Cc1ccc(C(=O)NCCc2ccccc2)o1,77.1% (active)
17,O=C(N[C@H](C(=O)N1CCC[C@H]1C(=O)NCCc1ccccc1Cl)c1ccccc1)c1ccccc1,85.5% (active)
18,O=Cc1c(NCCc2cccc(F)c2)c2ccccc2[nH]c1=O,36.8%
19,Cc1ccc(Sc2cc(N3CCOCC3)nc(-c3ccccc3)n2)cc1,7.49%
20,Cc1ccccc1-c1nc(CS(=O)(=O)CC(=O)N2CCc3ccccc3C2)c(C)o1,25.5%
21,COc1cc(OC)c(-n2cc(-c3ccc(Cl)cc3)[nH]c2=O)cc1Cl,79.8% (active)
22,CCC(c1nnnn1Cc1ccco1)N(CCc1ccccc1)Cc1cc2ccc(OC)cc2[nH]c1=O (centres undefined),13.2%
23,COc1ccc2c(c1)OC(O)(C(F)(F)C(F)F)CC2=O (centres undefined),11.2%

row,Structure (SMILES),inhibition
1,O=C(Nc1ccc(Cl)cc1)N1CCc2[nH]c3ccccc3c2C1,12.4%
2,c1ccc(-c2csc(N3CCc4ccccc4C3)n2)cc1,15.3%
3,Cc1onc(-c2ccccc2)c1C(=O)NNC(=S)NC(=O)c1ccc(F)cc1,65.3% (active)
4,Nc1nonc1-n1nnc(C(=O)N/N=C/c2ccc(Cl)cc2)c1-c1ccc2c(c1)OCO2,37.8%
5,O=C(Nc1ccncc1)Nc1ccc(F)cc1,76.4% (active)
6,CCCCCCCCCCOC(=O)Cn1c(COc2ccc(C)cc2)[n+](C)c2ccccc21,102% (active)
7,CC(C)(C)CC(=O)Nc1nc(C(N)Cc2ccc(C(F)(F)F)cc2)cs1 (centres undefined),58.9% (active)
8,Cc1cc(C)c2cc(C#N)c(N3CCNCC3)nc2c1,79.8% (active)
9,COc1ccc(C(N)c2csc(NC(=O)Nc3cccc(C(F)(F)F)c3)n2)cc1 (centres undefined),44.9%
10,CCc1ccc(-c2nn(-c3ccccc3)cc2CSC(=N)N)cc1,25.1%
11,Nc1c(C(=O)c2cccs2)sc2nsc(SCCN3CCCCC3)c12,60.8% (active)
12,OC(CNCCc1ccc(Cl)cc1Cl)COc1ccccc1 (centres undefined),79.2% (active)
13,Cc1cccc(NC(=O)C(C)N2C(=O)C3C4CC(C(Br)C4Br)C3C2=O)c1 (centres undefined),52.5% (active)
14,Cc1ccccc1NC(=S)NC(=O)Cc1ccc(Cl)cc1,81.5% (active)
15,CC(=O)Oc1ccc(Cn2c(C)c(C(=O)NCc3ccc(C#N)cc3)sc2=O)cc1,72.9% (active)
16,O=C1C=C(c2ccc(Cl)cc2)C(=O)N1Nc1ccccc1,72.8% (active)
17,CC(Oc1ccc2ccccc2c1)C(=O)NNC(=S)NC(=O)c1ccco1 (centres undefined),70.9% (active)
18,O=C(Nc1ccc(F)cc1)Nc1nnc([C@H]2C[C@H](O)[C@@H](CO)O2)s1,25.5%
19,CCOC(=O)Cc1csc(NC(=O)Nc2ccccc2)n1,28.9%
20,CCCCOc1ccc(CSC(=N)N)cc1[N+](=O)[O-],12.3%
21,CCCOc1ccc(-c2c(C(=O)N/N=C/c3ccco3)nnn2-c2nonc2N)cc1,13.2%
22,c1ccc2c(c1)C(=NC1CCCCC1)NC2=NC1CCCCC1,42.2%

# Reference: PubChem BioAssay AID651951 (The Scripps Research Institute Molecular Screening Center, 2012)
